KCNK9 inh – KCNK9 potassium channel inhibitors, primary screen, HEK293 cells, thallium flux; Potassium channel subfamily K member 9 (Homo sapiens), Q9NPC2; FluxOR thallium flux fluorescence; hits give low values; B-score at 10 µM; actives 1.2% (n = 310,000); AID 488922, 2010;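 active means ratio B-score over 3 SD below the library mean, with starting fluorescence within 5 SD of its mean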;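 further: negative B-score means less thallium flux so channel inhibition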
TMEM16A act – TMEM16A chloride channel activators or potentiators, primary screen, cell-based, HTS. HEK293 TMEM16A/YFP-H148Q/I152L, iodide quench fluorescence; hits give low values. B-score at 10 µM. actives 0.3% (n = 340,000);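 active means fluorescence-ratio B-score plate-corrected deviation score at least 3 library SD below zero, with starting fluorescence score within 5 deviations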;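 further: channel opened by trigger with iodide after compound preincubation; score built on the fluorescence ratio of max minus min over baseline; more negative score means more quench and so TMEM16A activation or potentiation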
TMEM16A inh – TMEM16A chloride channel inhibitors, primary screen, cell-based, HTS; Anoctamin-1 (Mus musculus), Q8BHY3; HEK293 TMEM16A/YFP iodide influx fluorescence, ionomycin; normalized B-score (activity score, 25-100; higher = stronger inhibition) at 10 µM; actives 1.2% (n = 310,000);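 active means ratio plate-corrected score three or more library SD toward inhibition, starting fluorescence score within five deviations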;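 further: score derived from kinetic fluorescence span divided by baseline fluorescence per well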
Kir21 block – inhibitors of mouse Kir2.1 inward-rectifier potassium channel; Inward rectifier potassium channel 2 (Mus musculus), P35561; HEK293-Kir2.1, FluxOR thallium flux fluorescence; hits give low values; B-score at 10 µM; actives 0.85% (n = 310,000);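 active means fluorescence ratio B-score at or below minus 3 SD of library scores, with starting-brightness B-score within 2 SD, cut at about -4.2 in these data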;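 further: channel flux triggered by added potassium and thallium sulfate stimulus; B-score of peak minus minimum fluorescence over baseline after thallium stimulus; more negative B-score means stronger Kir2.1 block with less thallium influx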
KCNK3 inh – human KCNK3 channel inhibitors, primary screen, CHO cells, FluxOR thallium flux, B-score | Potassium channel subfamily K member 3 (Homo sapiens), O14649 | FluxOR fluorescence; hits give low values | B-score at 10 µM | actives 0.84% (n = 340,000) | AID 602410, 2012;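 active means B-score under library mean minus 4 SD, starting fluorescence ratio at most library mean plus 5 SD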;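 further: more negative B-score means stronger inhibition of thallium flux through KCNK3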
Target sequence (O14649 whole entry, looked up): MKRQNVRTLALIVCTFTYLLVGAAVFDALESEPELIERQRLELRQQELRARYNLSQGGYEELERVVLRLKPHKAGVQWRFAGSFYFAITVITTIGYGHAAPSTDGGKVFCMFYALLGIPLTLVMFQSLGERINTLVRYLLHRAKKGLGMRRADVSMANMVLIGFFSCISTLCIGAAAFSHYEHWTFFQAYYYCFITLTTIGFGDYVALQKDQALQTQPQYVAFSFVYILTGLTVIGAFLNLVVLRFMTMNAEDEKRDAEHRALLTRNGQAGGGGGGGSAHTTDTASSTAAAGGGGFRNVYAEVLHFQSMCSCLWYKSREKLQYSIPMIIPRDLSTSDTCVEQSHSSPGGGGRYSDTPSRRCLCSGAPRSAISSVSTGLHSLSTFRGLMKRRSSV
TMEM16A reconf – TMEM16A chloride channel inhibitors, confirmation, cell-based, re-confirmation; shares compounds with TMEM16A inh; HEK293 TMEM16A/YFP-H148Q, iodide quench fluorescence; ionomycin added to raise cell calcium; inhibition, % at 10 µM; actives 39% (n = 2,300);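 active means mean duplicate percent inhibition, scaled so buffer wells are 0 and the reference blocker 100, over three buffer SD above buffer mean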
TMEM16A Ca cntr – calcium mobilization in TMEM16A/YFP HEK293 cells, confirmation, counter-screen for TMEM16A inhibitor project; AID 652231, 2013; calcium response (% of ionomycin), % at 10 µM; Fluo4 calcium mobilization; shares compounds with TMEM16A inh; actives 2% (n = 2,300);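 active means duplicate-averaged calcium signal over 20% of the ionomycin maximum, relative to buffer baseline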;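 further: each well's signal is peak minus trough fluorescence divided by its pre-addition baseline; 0% = buffer wells and 100% = ionomycin wells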
YFP-HEK293 quench – iodide YFP quench changes in parental YFP-HEK293, counter-screen for TMEM16A inhibitor project, cell-based | ionomycin | AID 652233, 2013 | 2,300 tested, under 10 active | shares compounds with TMEM16A inh | YFP ratio F(max-min)/F0 at 10 µM;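 active means yellow fluorescent protein signal ratio exceeding the buffer control mean by over 5 SD of those controls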;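 further: ratio is mean of duplicate wells from kinetic YFP trace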
ClC-1 rat inh – ClC-1 chloride channel inhibition, selectivity assay for TMEM16A inhibitor project, cell-based, voltage-dependent ClC-1; shares compounds with TMEM16A inh; CHO ClC-1-YFP, iodide influx fluorescence quench; iodide control reads 0, buffer control 100; ratio percent, % at 10 µM; 2,300 tested, under 10 active; AID 652236, 2013;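 active means duplicate-mean ratio percent above the mean of iodide-only control wells, which defines zero, plus 5 of their SD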;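 further: higher percent means stronger block of ClC-1 iodide influx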
The depositor's hits bear a star. An excerpt weighted towards active compounds, which were near 3.5% of everything screened.

How did Cc1nn(-c2ccc(NC(=O)c3ccncc3)cc2)c(C)c1Cl do in these assays?
KCNK9 inh: inactive; TMEM16A act: inactive; TMEM16A inh: 25*; Kir21 block: -1; KCNK3 inh: inactive; TMEM16A reconf: 18%*; TMEM16A Ca cntr: inactive; YFP-HEK293 quench: -0.89; ClC-1 rat inh: -2

Results for COC(=O)c1cc(NC(=O)Nc2ccccc2OC)cc(C(=O)OC)c1 ?
KCNK9 inh: inactive; TMEM16A act: inactive; TMEM16A inh: inactive; Kir21 block: 1.5; KCNK3 inh: inactive

Results for FC(F)(F)c1cc(C(F)(F)F)c2ccc(N/N=C/c3ccccc3)nc2n1 ?
KCNK9 inh: inactive; TMEM16A act: inactive; TMEM16A inh: inactive; Kir21 block: 2.5; KCNK3 inh: inactive

Results for CN(C)c1ccc(N=Nc2ccccc2C(=O)OCC(=O)NCC2CCCCC2)cc1 ?
KCNK9 inh: inactive; TMEM16A act: inactive; TMEM16A inh: 100*; Kir21 block: -2.4; KCNK3 inh: inactive; TMEM16A reconf: inactive; TMEM16A Ca cntr: inactive; YFP-HEK293 quench: -0.86; ClC-1 rat inh: -12

How did CCn1c(CNC(=O)c2cccs2)n[nH]c1=S do in these assays?
KCNK9 inh: inactive; TMEM16A act: inactive; TMEM16A inh: inactive; Kir21 block: 1.4; KCNK3 inh: inactive

How did COC(=O)C1CCN(c2cc(=O)n(-c3ccccc3Cl)c(=O)[nH]2)CC1 do in these assays?
TMEM16A act: inactive; TMEM16A inh: 100*; KCNK3 inh: inactive; TMEM16A reconf: inactive; TMEM16A Ca cntr: inactive; YFP-HEK293 quench: -1.1; ClC-1 rat inh: -6

Results for CN1CCN(/C=N/c2c(C#N)cnn2Cc2ccccc2)CC1 ?
KCNK9 inh: inactive; TMEM16A act: inactive; TMEM16A inh: 25*; Kir21 block: 1.3; KCNK3 inh: inactive; TMEM16A reconf: inactive; TMEM16A Ca cntr: inactive; YFP-HEK293 quench: -1; ClC-1 rat inh: -4

How did COc1c(C)cc(C(=O)C2CCCN(C(=O)c3csc(C)n3)C2)cc1C (stereo not drawn) do in these assays?
KCNK9 inh: inactive; TMEM16A act: inactive; TMEM16A inh: inactive; Kir21 block: 1.4; KCNK3 inh: inactive

How did O=C(NCCCc1ccccc1)C(=O)NCC1OCCN1S(=O)(=O)c1ccc(F)cc1 (stereo not drawn) do in these assays?
KCNK9 inh: inactive; TMEM16A act: inactive; TMEM16A inh: 25*; Kir21 block: -0.21; KCNK3 inh: inactive; TMEM16A reconf: inactive; TMEM16A Ca cntr: inactive; YFP-HEK293 quench: -1; ClC-1 rat inh: -8

What do the screens show for `Cc1sc2nc(C3CC3)nc(N3CCN(S(=O)(=O)c4ccc(F)cc4)CC3)c2c1C`?
KCNK9 inh: inactive; TMEM16A inh: inactive; Kir21 block: 0.09; KCNK3 inh: inactive

Results for Cc1noc(C)c1COC(=O)c1cccc(S(=O)(=O)N2CCCCCC2)c1 ?
TMEM16A act: inactive; TMEM16A inh: 25*; KCNK3 inh: inactive; TMEM16A reconf: inactive; TMEM16A Ca cntr: inactive; YFP-HEK293 quench: -0.81; ClC-1 rat inh: -20

Compound activity as filed in PubChem.
